How the values were obtained:
Test in all cases: log2 ratio of Biotin-Ahx-Ub-VS probe labelling (fragment/DMSO); higher = less target engagement (more negative = stronger competition), active = hit call of the paper (q ≤ 0.05, log2 ratio ≤ -1)
Settings in all cases: compound concentration: 200 uM; treatment time: 3 h
USP42 = biological target: T1, USP42 (UniProt Q9H9J4)
T1 sequence (whole entry): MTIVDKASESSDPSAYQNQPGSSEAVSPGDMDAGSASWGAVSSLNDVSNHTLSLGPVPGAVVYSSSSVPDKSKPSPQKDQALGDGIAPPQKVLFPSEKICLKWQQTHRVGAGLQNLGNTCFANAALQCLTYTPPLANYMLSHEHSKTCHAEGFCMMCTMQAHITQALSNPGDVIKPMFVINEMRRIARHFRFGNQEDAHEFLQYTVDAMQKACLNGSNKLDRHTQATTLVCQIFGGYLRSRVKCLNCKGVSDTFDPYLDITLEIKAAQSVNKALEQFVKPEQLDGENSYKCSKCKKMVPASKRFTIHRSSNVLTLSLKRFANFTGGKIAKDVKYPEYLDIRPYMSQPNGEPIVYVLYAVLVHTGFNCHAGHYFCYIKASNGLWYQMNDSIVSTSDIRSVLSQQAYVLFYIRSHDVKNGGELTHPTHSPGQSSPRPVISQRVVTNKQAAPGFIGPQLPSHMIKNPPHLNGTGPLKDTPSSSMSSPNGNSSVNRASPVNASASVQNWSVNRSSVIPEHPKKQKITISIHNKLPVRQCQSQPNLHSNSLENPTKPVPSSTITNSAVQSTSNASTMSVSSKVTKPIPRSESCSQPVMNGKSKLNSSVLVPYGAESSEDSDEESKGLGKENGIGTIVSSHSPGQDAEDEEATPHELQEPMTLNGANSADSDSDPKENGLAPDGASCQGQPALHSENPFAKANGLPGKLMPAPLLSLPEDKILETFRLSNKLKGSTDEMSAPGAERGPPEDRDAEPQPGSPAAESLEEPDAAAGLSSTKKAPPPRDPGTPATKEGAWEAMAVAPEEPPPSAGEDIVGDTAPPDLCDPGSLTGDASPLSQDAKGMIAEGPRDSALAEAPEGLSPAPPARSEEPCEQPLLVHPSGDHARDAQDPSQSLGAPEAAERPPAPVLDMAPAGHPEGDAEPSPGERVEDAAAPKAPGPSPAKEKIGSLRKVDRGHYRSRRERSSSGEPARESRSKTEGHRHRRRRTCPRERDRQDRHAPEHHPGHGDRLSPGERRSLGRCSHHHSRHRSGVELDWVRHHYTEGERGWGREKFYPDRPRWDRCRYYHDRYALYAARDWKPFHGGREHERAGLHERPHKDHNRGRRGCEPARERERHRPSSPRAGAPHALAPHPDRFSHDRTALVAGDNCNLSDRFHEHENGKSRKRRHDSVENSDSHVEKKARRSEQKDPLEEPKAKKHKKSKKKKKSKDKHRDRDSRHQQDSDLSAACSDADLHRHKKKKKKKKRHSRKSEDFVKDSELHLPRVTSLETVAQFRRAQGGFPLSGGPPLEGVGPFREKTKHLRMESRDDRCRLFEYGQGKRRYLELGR
How it was run: (§1)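 Using Biotin-Ahx-Ub-VS at 0.5 µM final for 1 h, DUBs were labelled in HEK293T lysate (495 µg per sample) that had first been treated in triplicate with fragment at 200 µM or vehicle for 3 h. NeutrAvidin enrichment, LysC and trypsin digestion and diaPASEF LC-MS/MS followed. Spectronaut label-free quantities were global-median-normalised. Values are average log2 fragment/vehicle ratios by unpaired t-test, using proteins with ≥2 unique peptides.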

USP46 = USP46 (UniProt P62068)
Chain of USP46 (P62068 whole entry): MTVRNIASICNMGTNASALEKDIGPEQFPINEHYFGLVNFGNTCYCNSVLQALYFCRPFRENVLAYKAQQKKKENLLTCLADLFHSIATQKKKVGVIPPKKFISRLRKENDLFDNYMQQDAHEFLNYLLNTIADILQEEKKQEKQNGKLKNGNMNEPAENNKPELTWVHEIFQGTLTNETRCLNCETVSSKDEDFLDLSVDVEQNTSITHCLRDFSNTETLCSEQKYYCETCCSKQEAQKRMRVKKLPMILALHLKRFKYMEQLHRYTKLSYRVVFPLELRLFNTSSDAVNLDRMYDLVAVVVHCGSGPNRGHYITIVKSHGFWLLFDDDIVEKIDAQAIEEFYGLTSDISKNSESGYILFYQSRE
How it was run: as §1

USP47 = biological target: T2, USP47 (UniProt Q96K76)
T2 sequence (whole entry): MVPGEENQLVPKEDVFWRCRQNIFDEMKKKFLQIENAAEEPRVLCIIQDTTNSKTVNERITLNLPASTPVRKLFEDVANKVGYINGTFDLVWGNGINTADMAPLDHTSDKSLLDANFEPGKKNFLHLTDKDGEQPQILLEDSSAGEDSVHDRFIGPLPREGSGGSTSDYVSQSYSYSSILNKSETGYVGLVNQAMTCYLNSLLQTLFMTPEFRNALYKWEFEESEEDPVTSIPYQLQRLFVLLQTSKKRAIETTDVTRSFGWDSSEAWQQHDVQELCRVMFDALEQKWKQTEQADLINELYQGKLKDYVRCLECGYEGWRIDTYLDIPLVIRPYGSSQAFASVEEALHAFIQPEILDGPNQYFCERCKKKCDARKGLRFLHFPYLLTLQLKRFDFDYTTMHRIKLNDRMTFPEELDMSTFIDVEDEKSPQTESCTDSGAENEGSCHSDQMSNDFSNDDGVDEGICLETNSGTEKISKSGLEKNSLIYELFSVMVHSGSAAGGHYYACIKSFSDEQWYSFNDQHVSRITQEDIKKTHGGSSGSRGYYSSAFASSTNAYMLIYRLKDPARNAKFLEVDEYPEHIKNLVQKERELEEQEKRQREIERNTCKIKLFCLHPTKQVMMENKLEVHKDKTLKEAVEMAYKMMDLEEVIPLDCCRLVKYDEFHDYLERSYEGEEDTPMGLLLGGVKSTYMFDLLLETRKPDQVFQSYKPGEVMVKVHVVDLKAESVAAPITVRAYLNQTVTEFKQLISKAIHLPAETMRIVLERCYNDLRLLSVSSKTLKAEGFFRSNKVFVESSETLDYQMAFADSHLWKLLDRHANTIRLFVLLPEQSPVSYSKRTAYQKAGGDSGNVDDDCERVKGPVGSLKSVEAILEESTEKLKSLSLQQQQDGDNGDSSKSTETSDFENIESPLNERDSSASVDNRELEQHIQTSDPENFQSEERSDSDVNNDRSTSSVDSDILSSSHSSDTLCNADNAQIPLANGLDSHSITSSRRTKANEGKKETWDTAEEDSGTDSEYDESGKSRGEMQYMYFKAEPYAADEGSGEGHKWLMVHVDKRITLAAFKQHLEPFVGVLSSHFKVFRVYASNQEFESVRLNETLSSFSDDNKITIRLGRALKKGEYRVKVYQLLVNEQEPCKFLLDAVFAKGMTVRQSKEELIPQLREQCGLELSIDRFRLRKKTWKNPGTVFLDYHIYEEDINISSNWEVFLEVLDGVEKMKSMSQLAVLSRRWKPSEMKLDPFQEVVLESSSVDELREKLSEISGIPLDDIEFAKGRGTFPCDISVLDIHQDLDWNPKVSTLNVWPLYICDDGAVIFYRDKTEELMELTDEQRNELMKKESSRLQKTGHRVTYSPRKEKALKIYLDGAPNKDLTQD
How it was run: as §1

USP48 = biological target: T3, USP48 (UniProt Q86UV5)
T3 sequence (whole entry): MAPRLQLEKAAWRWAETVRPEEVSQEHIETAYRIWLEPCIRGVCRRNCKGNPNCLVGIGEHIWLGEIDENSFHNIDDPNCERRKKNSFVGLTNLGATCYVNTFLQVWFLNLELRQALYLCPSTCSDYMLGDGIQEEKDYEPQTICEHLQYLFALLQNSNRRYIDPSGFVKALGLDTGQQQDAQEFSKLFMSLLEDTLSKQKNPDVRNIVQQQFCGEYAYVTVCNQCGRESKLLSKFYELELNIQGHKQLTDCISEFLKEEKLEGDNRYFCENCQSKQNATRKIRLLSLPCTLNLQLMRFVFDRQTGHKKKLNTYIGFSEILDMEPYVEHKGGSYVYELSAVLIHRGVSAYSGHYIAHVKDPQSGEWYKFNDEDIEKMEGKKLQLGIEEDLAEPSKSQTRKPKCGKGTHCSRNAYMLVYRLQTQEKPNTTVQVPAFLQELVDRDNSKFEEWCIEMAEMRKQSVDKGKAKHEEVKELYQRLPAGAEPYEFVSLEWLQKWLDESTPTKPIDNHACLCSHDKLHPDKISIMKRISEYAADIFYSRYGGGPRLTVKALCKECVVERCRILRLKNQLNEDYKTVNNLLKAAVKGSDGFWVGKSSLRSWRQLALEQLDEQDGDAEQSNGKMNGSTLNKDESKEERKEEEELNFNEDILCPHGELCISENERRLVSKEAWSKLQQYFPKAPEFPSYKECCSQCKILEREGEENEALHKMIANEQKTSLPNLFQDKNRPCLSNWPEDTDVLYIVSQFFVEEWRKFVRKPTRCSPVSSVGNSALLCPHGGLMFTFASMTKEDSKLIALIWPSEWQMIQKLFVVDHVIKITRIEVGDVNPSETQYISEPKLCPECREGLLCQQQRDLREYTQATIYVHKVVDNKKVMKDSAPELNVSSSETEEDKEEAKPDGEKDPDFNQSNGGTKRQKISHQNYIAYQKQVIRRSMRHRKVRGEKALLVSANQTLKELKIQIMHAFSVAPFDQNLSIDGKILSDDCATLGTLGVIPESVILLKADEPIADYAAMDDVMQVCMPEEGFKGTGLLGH
How it was run: as §1

USP5 = biological target: T4, USP5 (UniProt P45974)
T4 sequence (whole entry): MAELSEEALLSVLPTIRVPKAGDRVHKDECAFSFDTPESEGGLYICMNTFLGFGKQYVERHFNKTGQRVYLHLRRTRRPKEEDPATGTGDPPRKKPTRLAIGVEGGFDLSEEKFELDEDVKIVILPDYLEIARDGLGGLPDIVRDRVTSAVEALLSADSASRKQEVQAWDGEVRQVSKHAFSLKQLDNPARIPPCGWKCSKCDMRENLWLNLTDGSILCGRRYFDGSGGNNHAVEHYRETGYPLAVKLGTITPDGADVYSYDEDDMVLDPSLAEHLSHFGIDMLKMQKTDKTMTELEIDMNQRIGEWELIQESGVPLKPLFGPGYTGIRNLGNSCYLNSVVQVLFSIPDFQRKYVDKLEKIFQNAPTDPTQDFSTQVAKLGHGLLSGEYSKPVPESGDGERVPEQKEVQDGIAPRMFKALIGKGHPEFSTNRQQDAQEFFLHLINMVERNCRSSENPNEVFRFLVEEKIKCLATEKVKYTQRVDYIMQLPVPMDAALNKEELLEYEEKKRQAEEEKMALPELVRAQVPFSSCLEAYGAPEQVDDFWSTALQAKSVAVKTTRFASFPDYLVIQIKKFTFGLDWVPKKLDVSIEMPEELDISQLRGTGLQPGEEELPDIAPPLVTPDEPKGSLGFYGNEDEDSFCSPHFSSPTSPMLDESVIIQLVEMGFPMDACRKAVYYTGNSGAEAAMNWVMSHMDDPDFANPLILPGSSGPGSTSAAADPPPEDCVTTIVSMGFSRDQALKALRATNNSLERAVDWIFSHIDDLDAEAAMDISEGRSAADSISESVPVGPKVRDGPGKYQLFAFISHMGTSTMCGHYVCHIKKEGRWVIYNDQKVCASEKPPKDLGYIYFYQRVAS
How it was run: as §1

USP54 = USP54 (UniProt Q70EL1)
Chain of USP54 (Q70EL1 whole entry): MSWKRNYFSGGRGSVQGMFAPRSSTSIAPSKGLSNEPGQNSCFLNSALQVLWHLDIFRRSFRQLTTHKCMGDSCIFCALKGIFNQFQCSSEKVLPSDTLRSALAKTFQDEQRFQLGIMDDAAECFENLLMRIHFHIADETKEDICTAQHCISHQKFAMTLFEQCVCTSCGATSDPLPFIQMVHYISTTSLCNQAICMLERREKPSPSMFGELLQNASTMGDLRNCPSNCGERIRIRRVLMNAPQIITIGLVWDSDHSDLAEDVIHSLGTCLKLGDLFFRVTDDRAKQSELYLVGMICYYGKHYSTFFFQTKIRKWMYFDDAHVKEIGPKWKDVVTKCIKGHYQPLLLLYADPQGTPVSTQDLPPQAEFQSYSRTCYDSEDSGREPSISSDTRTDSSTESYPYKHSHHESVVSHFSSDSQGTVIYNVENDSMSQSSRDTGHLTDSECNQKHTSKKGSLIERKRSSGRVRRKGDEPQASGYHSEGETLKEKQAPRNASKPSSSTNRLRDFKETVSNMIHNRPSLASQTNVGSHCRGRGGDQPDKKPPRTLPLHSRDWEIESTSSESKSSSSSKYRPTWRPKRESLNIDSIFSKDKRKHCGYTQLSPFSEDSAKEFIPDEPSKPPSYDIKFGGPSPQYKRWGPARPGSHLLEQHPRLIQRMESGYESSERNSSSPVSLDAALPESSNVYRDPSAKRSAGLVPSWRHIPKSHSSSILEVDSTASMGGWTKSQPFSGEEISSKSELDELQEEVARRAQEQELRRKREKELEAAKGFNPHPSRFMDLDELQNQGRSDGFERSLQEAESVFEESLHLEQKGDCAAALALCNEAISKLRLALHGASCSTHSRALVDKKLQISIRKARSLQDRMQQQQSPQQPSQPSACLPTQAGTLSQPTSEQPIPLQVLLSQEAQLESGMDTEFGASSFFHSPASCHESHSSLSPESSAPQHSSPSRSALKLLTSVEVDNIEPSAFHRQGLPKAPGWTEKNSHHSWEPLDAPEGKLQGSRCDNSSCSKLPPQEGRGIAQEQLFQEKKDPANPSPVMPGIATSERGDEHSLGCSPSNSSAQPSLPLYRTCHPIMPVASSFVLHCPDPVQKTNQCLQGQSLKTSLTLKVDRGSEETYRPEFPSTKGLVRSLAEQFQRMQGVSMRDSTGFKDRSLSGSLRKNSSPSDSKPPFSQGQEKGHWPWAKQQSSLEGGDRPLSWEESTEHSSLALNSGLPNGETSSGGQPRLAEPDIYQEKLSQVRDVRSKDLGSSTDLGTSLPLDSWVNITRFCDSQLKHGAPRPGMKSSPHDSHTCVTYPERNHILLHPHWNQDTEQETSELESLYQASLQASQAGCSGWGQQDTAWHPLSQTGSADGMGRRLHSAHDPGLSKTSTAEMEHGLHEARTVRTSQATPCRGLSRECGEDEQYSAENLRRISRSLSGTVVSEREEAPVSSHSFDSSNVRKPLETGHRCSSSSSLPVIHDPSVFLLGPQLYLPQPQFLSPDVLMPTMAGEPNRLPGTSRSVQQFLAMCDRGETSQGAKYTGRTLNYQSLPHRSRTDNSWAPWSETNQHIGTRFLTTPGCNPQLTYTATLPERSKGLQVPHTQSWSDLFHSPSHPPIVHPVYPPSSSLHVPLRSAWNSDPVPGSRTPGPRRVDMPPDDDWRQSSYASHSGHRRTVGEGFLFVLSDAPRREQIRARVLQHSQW
How it was run: as §1

USP7 = USP7 (UniProt Q93009)
Chain of USP7 (Q93009 whole entry, looked up): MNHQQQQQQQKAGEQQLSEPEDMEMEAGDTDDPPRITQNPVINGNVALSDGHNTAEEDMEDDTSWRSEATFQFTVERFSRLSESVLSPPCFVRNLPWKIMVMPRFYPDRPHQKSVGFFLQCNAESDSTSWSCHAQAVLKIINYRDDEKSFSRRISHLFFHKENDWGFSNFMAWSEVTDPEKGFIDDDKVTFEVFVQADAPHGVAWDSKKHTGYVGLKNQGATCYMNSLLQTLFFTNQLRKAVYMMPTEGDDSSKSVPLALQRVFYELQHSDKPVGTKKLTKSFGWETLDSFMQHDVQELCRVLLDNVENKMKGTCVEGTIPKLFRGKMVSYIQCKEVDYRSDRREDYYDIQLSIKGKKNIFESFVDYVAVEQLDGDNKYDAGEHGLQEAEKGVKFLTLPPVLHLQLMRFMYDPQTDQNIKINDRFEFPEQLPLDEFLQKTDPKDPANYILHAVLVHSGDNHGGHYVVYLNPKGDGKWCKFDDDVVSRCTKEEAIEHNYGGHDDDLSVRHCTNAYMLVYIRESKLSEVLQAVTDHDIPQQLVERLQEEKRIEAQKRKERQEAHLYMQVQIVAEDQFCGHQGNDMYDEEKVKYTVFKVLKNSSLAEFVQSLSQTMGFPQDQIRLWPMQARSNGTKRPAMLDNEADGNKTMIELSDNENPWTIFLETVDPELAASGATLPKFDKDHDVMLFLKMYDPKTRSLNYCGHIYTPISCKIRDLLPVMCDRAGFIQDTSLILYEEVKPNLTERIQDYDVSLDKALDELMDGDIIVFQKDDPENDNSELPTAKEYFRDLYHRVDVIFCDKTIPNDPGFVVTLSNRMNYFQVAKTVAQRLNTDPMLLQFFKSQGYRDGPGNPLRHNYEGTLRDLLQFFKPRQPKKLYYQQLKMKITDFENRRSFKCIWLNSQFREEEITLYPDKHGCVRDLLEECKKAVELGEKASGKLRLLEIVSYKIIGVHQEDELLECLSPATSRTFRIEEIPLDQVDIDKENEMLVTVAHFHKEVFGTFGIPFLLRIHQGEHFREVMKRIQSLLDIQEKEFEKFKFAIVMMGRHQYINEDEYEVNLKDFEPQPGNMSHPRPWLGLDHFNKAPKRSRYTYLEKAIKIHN
How it was run: as §1

USP8 = biological target: T5, USP8 (UniProt P40818)
T5 sequence (whole entry): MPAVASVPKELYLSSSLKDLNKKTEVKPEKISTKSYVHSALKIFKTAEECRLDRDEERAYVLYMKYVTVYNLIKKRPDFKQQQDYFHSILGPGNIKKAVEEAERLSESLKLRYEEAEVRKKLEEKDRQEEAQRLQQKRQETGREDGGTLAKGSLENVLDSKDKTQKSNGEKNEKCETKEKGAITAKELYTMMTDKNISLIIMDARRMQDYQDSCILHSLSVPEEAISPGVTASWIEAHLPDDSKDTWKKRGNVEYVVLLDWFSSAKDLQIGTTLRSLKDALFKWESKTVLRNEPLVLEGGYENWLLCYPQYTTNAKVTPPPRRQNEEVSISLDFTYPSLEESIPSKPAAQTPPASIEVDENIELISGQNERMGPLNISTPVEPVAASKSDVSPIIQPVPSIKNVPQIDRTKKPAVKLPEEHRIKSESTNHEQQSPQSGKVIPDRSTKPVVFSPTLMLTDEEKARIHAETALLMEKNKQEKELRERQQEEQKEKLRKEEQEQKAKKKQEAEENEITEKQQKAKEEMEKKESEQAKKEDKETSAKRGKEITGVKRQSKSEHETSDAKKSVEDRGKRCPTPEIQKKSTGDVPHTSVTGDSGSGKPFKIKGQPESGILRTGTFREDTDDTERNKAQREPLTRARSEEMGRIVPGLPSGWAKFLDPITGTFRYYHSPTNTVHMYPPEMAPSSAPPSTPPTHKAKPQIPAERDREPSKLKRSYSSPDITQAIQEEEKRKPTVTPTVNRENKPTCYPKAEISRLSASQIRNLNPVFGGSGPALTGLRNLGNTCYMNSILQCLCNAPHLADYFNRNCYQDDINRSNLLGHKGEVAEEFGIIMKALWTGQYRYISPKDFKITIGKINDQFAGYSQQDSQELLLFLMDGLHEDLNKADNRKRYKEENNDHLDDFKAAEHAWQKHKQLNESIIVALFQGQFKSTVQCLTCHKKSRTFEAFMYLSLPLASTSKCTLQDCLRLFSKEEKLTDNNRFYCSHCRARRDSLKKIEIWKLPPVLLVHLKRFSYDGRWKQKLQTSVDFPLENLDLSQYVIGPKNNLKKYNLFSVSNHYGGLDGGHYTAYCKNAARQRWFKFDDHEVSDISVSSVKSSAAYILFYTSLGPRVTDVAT
How it was run: as §1

Measured: log2 ratio of Biotin-Ahx-Ub-VS probe labelling

O=C(CCl)N1CCN(C(=O)Nc2ccccc2)CC1
inactive: USP42 0.532 | USP46 -0.0442 | USP47 -0.216 | USP48 -0.158 | USP5 0.398 | USP54 0.404 | USP7 -0.132 | USP8 0.0931

Reference: the supplement of paper PMC11732987, “Enantioselective OTUD7B fragment discovery through chemoproteomics screening and high-throughput optimisation” (Communications Chemistry, 2025)
